Laboratory results: PubChem BioAssay (Tox21)
Inconclusive results are not listed. Where a call stands in place of a potency, no number is given. Activity calls are given as the source filed them. Unless noted, calls come from the whole dose curve; as a rule, active = well fitted curve in the direction sought with a large enough effect in the repeat runs; inconclusive = weak or mixed curves; inactive = no such curve, though single readings can be large; an effect the other way counts as inactive or inconclusive.

Legend:
[1] = molecular target: Progesterone receptor (Homo sapiens) (UniProt P06401); experiment: qHTS assay to identify small molecule agonists of the progesterone receptor (PR) signaling pathway (AID 1346784; calls by dose curve; note: nearly all actives have a fitted effect of over 30% in size)
Sequence of Progesterone receptor (Homo sapiens) (P06401 whole entry, looked up): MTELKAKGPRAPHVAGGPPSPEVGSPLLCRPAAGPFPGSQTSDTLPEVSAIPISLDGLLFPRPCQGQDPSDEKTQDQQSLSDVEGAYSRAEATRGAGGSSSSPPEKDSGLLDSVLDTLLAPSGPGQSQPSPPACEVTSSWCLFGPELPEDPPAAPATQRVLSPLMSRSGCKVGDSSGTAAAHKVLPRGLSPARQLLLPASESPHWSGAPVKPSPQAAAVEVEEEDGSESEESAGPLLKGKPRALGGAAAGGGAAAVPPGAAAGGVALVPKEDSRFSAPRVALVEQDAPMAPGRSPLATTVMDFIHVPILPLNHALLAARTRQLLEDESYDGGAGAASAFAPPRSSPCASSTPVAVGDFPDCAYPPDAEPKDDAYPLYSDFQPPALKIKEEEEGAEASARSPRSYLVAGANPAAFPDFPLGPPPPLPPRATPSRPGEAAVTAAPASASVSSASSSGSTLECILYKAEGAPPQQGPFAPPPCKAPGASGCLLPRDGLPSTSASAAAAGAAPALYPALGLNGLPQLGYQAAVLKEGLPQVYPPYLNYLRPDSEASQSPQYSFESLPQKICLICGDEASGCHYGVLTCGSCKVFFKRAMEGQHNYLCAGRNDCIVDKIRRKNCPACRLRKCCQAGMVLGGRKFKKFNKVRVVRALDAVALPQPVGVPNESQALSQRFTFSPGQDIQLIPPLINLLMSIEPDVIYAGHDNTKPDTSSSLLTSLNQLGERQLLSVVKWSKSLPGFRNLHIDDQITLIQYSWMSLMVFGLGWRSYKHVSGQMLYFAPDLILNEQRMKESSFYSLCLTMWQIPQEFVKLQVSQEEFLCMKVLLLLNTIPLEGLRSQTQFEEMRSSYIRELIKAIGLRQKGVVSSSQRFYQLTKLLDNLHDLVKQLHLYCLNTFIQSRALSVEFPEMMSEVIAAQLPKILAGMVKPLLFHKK
Summary of the method: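 The screen uses PR-UAS-bla HEK 293T cells in charcoal-stripped serum (2%). Compounds are applied for 16 hr at 37C after a 6 hr pre-incubation, and reporter activity is detected with a FRET beta-lactamase substrate after 2 hr at room temperature.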

[2] = qHTS assay to identify small molecule antagonists of the progesterone receptor (PR) signaling pathway - cell viability counter screen (AID 1346798); note: series mostly up to about 92 µM; nearly all actives have a fitted effect of over 50% in size
Summary of the method: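 Viability was determined by ATP-based luminescence (CellTiter-Glo) in PR-UAS-bla HEK293T cells cultured in 2% charcoal-stripped serum and incubated 16 hr with compounds under R5020 stimulation.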

[3] = qHTS assay to identify small molecule antagonists of the TGF-beta/Smad signaling pathway - cell viability counter screen (AID 1346824); note: nearly all actives have a fitted effect of over 50% in size
Summary of the method: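 SBE-bla HEK 293T cells, incubated overnight, then compound plus 0.25 ng/mL TGF-beta1 (stock added) for 5 hr at 37 C. Viability was read in the same wells by CellTiter-Glo luminescence after 30 min at room temperature.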

[4] = qHTS assay to identify small molecule agonists of the TGF-beta/Smad signaling pathway - cell viability counter screen (AID 1346829); note: top concentration of the series differs between compounds; nearly all actives have a fitted effect of over 45% in size
Summary of the method: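 HEK 293T SBE-bla line, 5 hr compound exposure at 37 C, multiplexed CellTiter-Glo viability read by luminescence.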

[5] = qHTS assay to identify small molecule agonists of the TGF-beta/Smad signaling pathway (AID 1346859; active = well fitted activation curve with a large enough effect in the signal ratio in the repeat runs, not every such curve was filed as active; the % refers to the signal ratio; note: series mostly up to about 77 µM)
Summary of the method: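 Dual-wavelength fluorescence (460/530 nm emission) quantified beta-lactamase expression under the Smad binding element in HEK 293T cells following 5 hr compound treatment at 37 C.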

[6] = molecular target: Thyrotropin-releasing hormone receptor (Homo sapiens) (UniProt P34981); experiment: qHTS assay to identify small molecule antagonists of the thyrotropin-releasing hormone receptor (TRHR) signaling pathway (AID 1346877; active = well fitted inhibition curve with a large enough effect in the repeat runs, not every such curve was filed as active; note: series mostly up to about 51 µM)
Sequence of Thyrotropin-releasing hormone receptor (Homo sapiens) (P34981 whole entry, looked up): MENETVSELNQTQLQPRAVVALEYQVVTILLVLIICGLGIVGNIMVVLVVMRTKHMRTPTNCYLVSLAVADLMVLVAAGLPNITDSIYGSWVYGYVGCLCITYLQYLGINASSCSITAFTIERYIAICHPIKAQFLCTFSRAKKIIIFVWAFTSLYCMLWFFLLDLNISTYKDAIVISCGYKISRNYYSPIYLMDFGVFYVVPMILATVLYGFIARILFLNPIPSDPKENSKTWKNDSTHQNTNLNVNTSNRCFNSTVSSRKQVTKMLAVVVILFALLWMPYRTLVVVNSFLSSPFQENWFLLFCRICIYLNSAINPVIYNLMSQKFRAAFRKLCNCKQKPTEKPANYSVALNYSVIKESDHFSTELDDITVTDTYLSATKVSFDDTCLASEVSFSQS
Summary of the method: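 TRHR-expressing HEK293 cells were seeded, cultured 18 h at 37 °C, then loaded with calcium dye for 2 h. Compounds were pre-incubated 5 min at room temperature before 1 nM TRH (final) was added, and kinetic fluorescence was recorded for 3 min.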

[7] = Human pregnane X receptor (PXR) small molecule agonists, qHTS cell viability counter screen (AID 1346977); note: nearly all actives have a fitted effect of over 50% in size; note: potency is the fitted concentration of half-maximal effect
Summary of the method: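 HepG2 cells stably carrying the PXR-Luc reporter are cultured with 5% charcoal-stripped FBS and treated with compounds for 24hr. CellTiter-Fluor is added at 23hr and fluorescence is read after 1hr.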

[8] = qHTS assay to identify small molecule agonists of the progesterone receptor (PR) signaling pathway - cell viability counter screen (AID 1346799; calls by dose curve; note: nearly all actives have a fitted effect of over 45% in size; note: potency is the fitted concentration of half-maximal effect)
Summary of the method: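 Viability was scored by ATP luminescence (CellTiter-Glo, 30 min, room temperature) in the same wells used for the reporter readout, after 16 hr compound exposure of PR-UAS-bla HEK293T cells.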

[9] = molecular target: Thyrotropin-releasing hormone receptor (Homo sapiens) (UniProt P34981); experiment: qHTS assay to identify small molecule agonists of the thyrotropin-releasing hormone receptor (TRHR) signaling pathway (AID 1346891; calls by dose curve; note: series mostly up to about 58 µM)
Summary of the method: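 Kinetic fluorescence (3 min, 1 s intervals) reported intracellular calcium after compound transfer onto TRHR-Hek293 cells pre-loaded with dye for 2 h at 37 °C.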

[10] = molecular target: Progesterone receptor (Homo sapiens) (UniProt P06401); experiment: qHTS assay to identify small molecule antagonists of the progesterone receptor (PR) signaling pathway (AID 1346795; active = well fitted inhibition curve with a large enough effect in the signal ratio in the repeat runs, not every such curve was filed as active; the % refers to the signal ratio; note: potency is the fitted concentration of half-maximal effect)
Summary of the method: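 After 6 hr plating at 37C in 2% stripped-serum medium, PR-UAS-bla HEK293T cells got compounds, then 1 nM R5020. Sixteen hours later, LiveBLAzer substrate was applied for 2 hr at room temperature and fluorescence was recorded.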

Row | SMILES | Potency [1] | Potency [2] | Potency [3] | Potency [4] | outcome [5] | Potency [6] | Potency [7] | Potency [8] | Potency [9] | Potency [10]
1 | CC(C)(C)c1ccc(CSc2cnn(C(C)(C)C)c(=O)c2Cl)cc1 | inactive | inactive | inactive | inactive | inactive | inactive | 0.122 µM (active) |  |  | 
2 | CN(CCCC(O)c1cccnc1)N=O (stereo not given) | inactive | inactive | inactive | inactive | inactive | inactive | inactive | inactive | inactive | 
3 | Fc1ccc(Oc2ccnc3cc(Cl)cc(Cl)c23)cc1 | inactive | inactive | inactive | inactive | inactive |  |  |  |  | 
4 | O=[N+]([O-])c1ccc2ccc3cccc4ccc1c2c34 | inactive | inactive | inactive | inactive |  | inactive |  | inactive | inactive | 
5 | CCCSP(=O)(OCC)SCCC | inactive | inactive | inactive |  | inactive | inactive | inactive |  | inactive | 
6 | Oc1ccc2ccc3cccc4ccc1c2c34 | inactive | inactive | inactive |  |  | inactive | inactive | inactive | inactive | 
7 | CC(C)OS(C)(=O)=O |  | inactive | inactive | inactive | inactive | inactive | inactive | inactive | inactive | inactive
8 | OC(Cc1ccccc1Cl)(Cn1cncn1)C1(Cl)CC1 (stereo not given) | inactive |  | inactive |  | inactive |  |  |  |  | 
9 | FC(Cl)(Cl)Cl |  | inactive | inactive | inactive | inactive | inactive | inactive | inactive | inactive | inactive
10 | CC[C@H]1C[C@@H]2C[C@H]3c4[nH]c5ccc(OC)cc5c4CCN(C2)[C@@H]13 | inactive |  | inactive | inactive | inactive | inactive | 47.7 µM (active) |  |  | 
11 | ClC1=C(Cl)[C@]2(Cl)[C@@H]3[C@@H](Cl)[C@H](Cl)C[C@@H]3[C@@]1(Cl)C2(Cl)Cl |  | inactive | inactive | inactive | inactive | inactive | inactive | inactive | inactive | inactive
12 | CCN(CC)c1c([N+](=O)[O-])cc(C(F)(F)F)c(N)c1[N+](=O)[O-] | inactive |  | inactive | inactive | inactive | inactive | inactive |  | inactive | 
13 | ClC(Cl)=C(c1ccc(Cl)cc1)c1ccc(Cl)cc1 |  | inactive | inactive | inactive | inactive | inactive | inactive | 61.1 µM (active) |  | 6.26 µM (active)
14 | CCOP(=O)(NC(C)C)Oc1ccc(SC)c(C)c1 (stereo not given) | inactive |  | inactive | inactive | inactive | inactive | inactive |  | inactive | 
